78 molecules from PubChem BioAssay AID2253 (Southern Research Specialized Biocontainment Screening …, 2010) can be followed below.

Out of some 2,200 compounds screened, about 1,300 (59%) were called active. The rule behind the calls is not given here. The set was probably picked from earlier hits. Only a sample is shown. Entries with a potency or affinity are not part of this list.

The nature of the test: human monocytic cell viability reduction – S. typhimurium screen hits, cytotoxicity control for Salmonella PhoP regulon inhibitors, dose response (AID 2253). As to conditions: THP-1 viability, CellTiter-Glo luminescence, 72 h; series mostly up to 50 µM.
As to `O=C1c2ccccc2C(=O)N1Cc1nc(-c2ccccn2)no1`, the outcome was inactive.
The value for `O=C1c2ccccc2C(=O)N1CCCc1nc(-c2ccccn2)no1` was “inactive”; that for `CCOc1cc(CNn2cnnc2)ccc1OCC(=O)NC1CCCCC1` was “inactive”.
In the case of `Cc1ccccc1OCC(=O)N/N=C/c1ccco1` it was “inactive”; in that of `O=C(COC(=O)/C=C/c1ccco1)Nc1cccc([N+](=O)[O-])c1`, “inactive”.
The value for `CCOC(=O)/C=C1\SCC(=O)N1CC(=O)NC1CCCCC1` was “inactive”; that for `Cc1cc(C)c(NC(=O)COc2ccccc2C(=O)Nc2ccc3c(c2)oc2ccccc23)c(C)c1` was “inactive”.
With `CCn1c(Cc2ccccc2)nnc1SCC(=O)Nc1ccc(S(N)(=O)=O)cc1`, the result was inactive.
With `N/C(=N\OC(=O)COc1ccc(Cl)cc1)c1cccnc1`, the molecule was called inactive.
Regarding `c1ccc(CCNc2nc3ccccc3s2)cc1`, the call was inactive.
For `COc1ccc(/C=C/C(=O)NCCc2nc3ccccc3[nH]2)cc1`, the molecule was called inactive.
For `Cc1ccc(C(=O)Oc2ccc(C(=O)COC(=O)c3cnccn3)cc2)cc1`, the molecule was classed as inactive.
As for `Nc1nnc(SCc2ccc(F)cc2Cl)s1`, the outcome was inactive.
As to `O=C(CSc1nnc(-c2cccnc2)o1)OC1CCCCC1`, the result was inactive.
In the case of `C/C(=N/NC(=O)Cc1cccn1C)c1ccccc1` it was “inactive”; in that of `Cc1oc(CC(C)C)c(CN)c1C(=O)O`, “inactive”; in that of `Cn1c(-c2ccc(N)cc2)nc2ccccc21`, “inactive”.
In the case of `CCOc1ccccc1Nc1nc2ccccc2n2cnnc12` it was “inactive”; in that of `CCCn1c(N)nc2ccccc21`, “inactive”.
The value for `CCCNC(=O)CN(C1CCCCC1)S(C)(=O)=O` was “inactive”; that for `O=C(CSc1n[nH]c(=O)[nH]c1=O)N/N=C/c1ccccc1` was “inactive”; that for `COc1cc([N+](=O)[O-])ccc1NC(=O)CN(C)C` was “inactive”.
On to `CC1CCc2cc(F)cc3c(=O)c(C(=O)O)cn1c23` (stereo not drawn), for which the molecule was called inactive.
In the case of `CCN1C(=O)N/C(=C/c2ccc(Sc3ccc(C)cc3)o2)C1=O` it was “inactive”; in that of `COc1nsnc1NS(=O)(=O)c1ccc(NC(=S)NC(=O)c2cccnc2)cc1`, “inactive”; in that of `O=C(Nc1cccnc1)c1cc(F)cc(F)c1`, “inactive”.
As for `COc1nccnc1NS(=O)(=O)c1ccc(NC(=S)NC(=O)c2cccnc2)cc1`, the molecule was classed as inactive.
Regarding `Cc1cccc(C(=O)NC(=S)Nc2ccc(N3CCOCC3)cc2)c1`, the outcome was inactive.
The value for `COC(=O)Cc1ccc(NC(=S)N2CCN(c3ccc(F)cc3)CC2)cc1` was “inactive”; that for `O=C(Nc1ccccc1)Oc1ccc[nH]c1=O` was “inactive”.
For `CCCOc1ccc(C(=O)N2CCCC2C(=O)O)cc1` (stereo not drawn), the result was inactive.
In the case of `O=C(Nc1ccccn1)NC1CCCCC1`, the molecule was called inactive.
In the case of `CC(C)Nc1cc(C(F)(F)F)nc(-c2ccccn2)n1` it was “inactive”.
Turning to `COc1ccccc1NCCC(=O)OCC(=O)NC1CCCCCC1`, the outcome was inactive.
The value for `O=C(Nc1ccsc1C(=O)NC1CCCCC1)c1ccccc1` was “inactive”; that for `C/C(=N\NC(=O)c1ccccc1)c1ccc2c(c1)OCO2` was “inactive”.
In the case of `O=S(=O)(c1ccc(NC(=S)Nc2ccc3c(c2)OCO3)cc1)N1CCOCC1` it was “inactive”.
In the case of `O=C(Nc1nccs1)c1cc(-c2ccco2)nc2ccccc12` it was “inactive”; in that of `COc1ccc(-c2cc(C(=O)Nc3ccc(S(=O)(=O)Nc4ncccn4)cc3)c3ccccc3n2)cc1`, “inactive”.
Regarding `N#CCCN(C(=O)CN1C(=O)NC2(CCCC2)C1=O)c1ccccc1F`, the outcome was inactive.
Regarding `O=C(CSc1nnc(Cc2ccccc2)o1)NCCc1ccccc1`, the result was inactive.
For the molecule `c1ccc(CSc2nnc(-c3ccncc3)o2)cc1`, the molecule was classed as inactive.
In the case of `O=C(NCCc1ccccc1)c1ccc2nc(-c3ccco3)c(-c3ccco3)nc2c1`, the outcome was inactive.
As for `CCn1cc(C(=O)O)c(=O)c2cc(F)c(N3CCN(C(=S)NC(=O)c4cccc(F)c4)CC3)cc21`, the result was inactive.
The value for `Cc1ccc(C(=O)c2ccccc2C(=O)O)c(O)c1` was “inactive”; that for `Cc1cc(C)cc(-n2c(C)cc(C=C(C#N)C#N)c2C)c1` was “inactive”.
In the case of `CCN(c1ccc(OCC(=O)OCC(=O)Nc2ccc(F)c(F)c2F)cc1)S(=O)(=O)c1ccccc1` it was “inactive”; in that of `NC1CCN(c2nc3c(cc2F)c(=O)c(C(=O)O)cn3-c2ccc(F)cc2F)C1` (stereo not drawn), “inactive”; in that of `CCOC(=O)C1=C(C)NC(=S)NC1c1ccc(OC(=O)c2ccco2)cc1` (stereo not drawn), “inactive”.
`CCNC(=O)NC1(C(=O)Nc2ccc3c(c2)OCCO3)CCCCC1`: the outcome was inactive.
In the case of `O=C(Nc1nc2ccc(SC(F)F)cc2s1)c1ccc2c(c1)S(=O)(=O)c1ccccc1C2=O`, the call was inactive.
For the molecule `Cc1nn(C)c(C)c1S(=O)(=O)N1CCC(C(=O)NC2CCCCC2)CC1`, the outcome was inactive.
On to `Cc1cccc(N2CCN(CC(=O)Nc3nccs3)CC2)c1C`, for which the call was inactive.
The value for `O=c1cc(Cc2ccccc2)[nH]c(=S)[nH]1` was “inactive”.
Turning to `CC1CCc2c(N3CCC(O)CC3)c(F)cc3c(=O)c(C(=O)O)cn1c23` (stereo not drawn), the result was inactive.
The value for `CC1(C)CC(=O)C=C(Nc2ccc(Br)cn2)C1` was “inactive”.
The value for `Cc1nn(CCOc2ccccc2)c(=O)n1-c1ccc(F)cc1` was “inactive”; that for `CCCn1c(/N=C/c2ccc3c(c2)OCO3)nc2ccccc21` was “inactive”.
On to `CCCn1c(NCCO)nc2ccccc21`, for which the call was inactive.
In the case of `CC(Cl)C(=O)NNc1cccc(Cl)n1` (stereo not drawn) it was “inactive”; in that of `S=c1nc(C2CCCCC2)[nH][nH]1`, “inactive”.
In the case of `Cc1cc(C)n2c(SCC(=O)NCc3ccco3)nnc2n1` it was “inactive”; in that of `COc1ccc(C(=O)C(CO)Oc2ccccc2OC)cc1OC` (stereo not drawn), “inactive”; in that of `CCS(=O)(=O)Nc1cc(C(=O)OC)ccc1C(=O)OC`, “inactive”.
For `CCCCOC(=O)CSc1nc2c(c(=O)[nH]c(=O)n2C)n1C/C=C(\C)Cl`, the outcome was inactive.
The value for `Cc1ccc(NC(=O)c2ccccc2)s1` was “inactive”.
Consider `Brc1cccc(CNCc2cccs2)c1`, for which the molecule was called inactive.
The value for `Cc1cc(C(=O)NCc2cccs2)cs1` was “inactive”.
Regarding `CCN(CC)Cc1c[nH]c2c(C(=O)OC)cccc12`, the result was inactive.
The value for `COCCn1c(-c2ccccc2F)n[nH]c1=S` was “inactive”.
The value for `CN1CCCC(OC(=O)c2ccc3c(c2)OCCO3)C1` (stereo not drawn) was “inactive”; that for `O=C(CCN1CCCCC1)NCC1OCCc2ccccc21` (stereo not drawn) was “inactive”.
For the molecule `O=C(CCNS(=O)(=O)c1cccc2nsnc12)Nc1ccc2c(c1)OCCO2`, the molecule was classed as inactive.
The value for `S=c1[nH]nc(Cc2cccc3ccccc23)o1` was “inactive”; that for `c1coc(CNc2c3c(nc4ncnn24)CCCC3)c1` was “inactive”.
On to `CCOc1ccc(CCNC(=O)c2cc3sc(Cl)cc3n2C)cc1OCC`, for which the call was inactive.
`CCN1CCN(C(=O)c2ccc(COc3ccc(Cl)cc3)o2)CC1`: the molecule was called inactive.
In the case of `CCOc1ccc(/C=N/O)cc1`, the call was inactive.
